# Experimental data published in PubChem BioAssay.
# “And” between values parts separate entries of the source, which are not always exact repeats. Identical values can stand only once. Results filed as inconclusive are left out. For some of these results: Results with a measured potency or affinity are listed apart. The source holds several records for some structures; these can differ, active in one and inactive in another. The source made the active and inactive calls. Unless noted, no rule for the calls is given here.
# Legend:
# [1] = kinase inhibitors against Plasmodium liver-stage infection, cell-based, known kinase inhibitor set, luminescence, hepatoma host viability (AID 624392); details: Plasmodium liver stage in hepatoma cells, luciferase luminescence, concentration not given here; liver cell % of control: measured here: host liver cell viability; parasite % of control: stronger effect = lower value;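 also: infected cells incubated roughly two days before readout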
# [2] = sensitizers of A549 cells to miR-34 induction, primary screen, imaging, A549 dox-inducible miR-34, nuclei and caspase counts (AID 1347080;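 active = compounds whose cell count with miR-34 switched on is under 0.7 times the count with it off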); details: A549 miR-34 inducible, Hoechst nuclei count, 48 h
# [3] = survival rescue of mitochondrial mutant cells in low glucose, primary screen, MELAS cybrids, Rieske KO mouse fibroblasts, CellTiter-Glo (AID 1508586;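 active = mean z-score across replicates of 1.96 or higher in either the MELAS or the Rieske mutant cell line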;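 also: z relative to plate mean and SD of compound and empty wells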)
# [4] = test system: Hepatitis C virus NS3 helicase; test: HCV NS3 helicase inhibitors, primary screen, biochemical, fluorescence polarization, LOPAC1280 library (AID 687035; in the data active = inhibition above about 37%); details: Purified HCV NS3 helicase, Cy5-dT15 ssDNA binding fluorescence polarization; stronger effect = higher value; concentration not given here
# [5] = Cy5 fluorescence quenching or enhancement artefacts, artefact control for HCV NS3 helicase inhibitor project, biochemical, LOPAC1280 (AID 687037); details: Cy5-DNA-NS3h complex fluorescence interference counterscreen
# [6] = polyglutamine-triggered caspase-3 activation inhibitors, cell-based (AID 1583); details: polyglutamine-induced caspase-3 activation, cell assay; stronger effect = higher value;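 tested at 10 µM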
# [7] = suppressors of polyQ aggregation in yeast, 75Q-TubU reporter (AID 1593); details: Yeast 75Q polyglutamine aggregation reporter
# [8] = rescue of polyQ-huntingtin neuronal dysfunction in worms, whole organism, C. elegans mechanosensory neurons, N-terminal huntingtin (AID 1599); details: touch response, stronger effect = higher value
# [9] = inhibitors of mitochondrial cytochrome c release, biochemical, purified mitochondria (AID 1603); details: stronger effect = lower value;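 also: mouse liver mitochondria challenged with calcium chloride; signal normalized to the plate average as 100%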
# [10] = inhibitors of polyQ protein aggregation (AID 1604); details: polyglutamine-induced protein aggregation inhibition assay; stronger effect = higher value; tested at 2.5 µM
# [11] = enhancers of glutamate uptake in motor neurons, MN-1 cell line (AID 1612); details: MN-1 motor neuron cells, stronger effect = higher value;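 also: tested at 1 µM final; 0% = mean of DMSO vehicle wells on each plate; positive means more glutamate uptake than control and negative means less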
# [12] = reducers of polyQ inclusions in PC12 cells, cell-based, NGF-treated PC12, GFPQ80 (AID 1614); details: PC12 NGF-treated GFP-polyQ80 inclusion reduction;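 also: lower means fewer inclusions and 0 means no inclusions at all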
# [13] = suppressors of polyglutamine aggregation in yeast, 75Q-TubH (AID 1616); details: S. cerevisiae 75Q-TubH polyglutamine aggregation suppression; stronger effect = higher value
# [14] = viability rescue of complex I mutant cybrids, primary screen, cell-based, galactose medium, ATP luminescence (AID 1645843;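 active = z-score of at least 1.8 in each of two replicates, scored against plate mean and spread of sample wells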;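 also: positive z means more ATP and so rescue of galactose-driven cybrid death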); details: complex I mutant cybrid cells, 72 h, stronger effect = higher value
# [15] = target: ATP-dependent translocase ABCB1 (Homo sapiens) (UniProt P08183); test: MDR1 (ABCB1) efflux transporter inhibition, cell-based (AID 377; in the data active = fluorescence slope change above about 50%); details: MDR1-expressing cells, fluorescent substrate accumulation slope; stronger effect = higher value; concentration not given here
# [16] = liver-stage malaria parasite growth inhibition, primary screen, cell-based, HepG2, luciferase luminescence, HepG2 viability (AID 624349; in the data active = parasite load remaining mostly below about 12%, no sharp cut-off; inactive = mostly above about 10%;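 also: 100% = mean of DMSO negative control wells on the same plate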); details: P. berghei liver stage in HepG2, luciferase luminescence, concentration not given here; parasite load remaining: stronger effect = lower value; viability: measured here: HepG2 viability without parasites
# [17] = target: Mitogen-activated protein kinase 7 (Homo sapiens) (UniProt Q13164); test: ERK5 transactivation activators in reporter cells, primary screen, cell-based, HTS (AID 1508626;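 active = luciferase signal above three times the same-plate solvent-only control wells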;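 also: luciferase driven by Gal4-ERK5 fusion binding five Gal4 sites before minimal TATA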); details: HeLa Gal4-ERK5 transactivation, 18 h, at 5 µM, stronger effect = higher value
# [18] = protection against mutant huntingtin cytotoxicity, PC12 cells, LDH release (AID 1610); details: PC12 mutant huntingtin toxicity, final LDH at 4 uM, stronger effect = lower value
# [19] = enhancers of SMN2 over SMN1 splicing, cell-based, SMN2/SMN1 luciferase reporters (AID 1598); details: SMN2 vs SMN1 luciferase splicing reporter cells, at 10 µM; SMN1 luciferase ratio: measured here: SMN1 luciferase reporter average; SMN2 luciferase ratio: measured here: SMN2 luciferase reporter average, stronger effect = higher value; SMN2/SMN1 luciferase ratio: stronger effect = higher value
# [20] = hESC survival regulators, cell-based (AID 493140); details: human embryonic stem cell survival screen; stronger effect = higher value;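 also: cells exposed to compounds for four days before counting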
# [21] = stronger effect = lower value, cell number ratio, induced over uninduced
# [22] = measured here: relative caspase fold change +Dox/-Dox
# [23] = measured here: total cells with miR-34 induction, stronger effect = lower value
# [24] = measured here: total cells without miR-34 induction
# [25] = MELAS cybrid survival, CellTiter-Glo 48 h, stronger effect = higher value
# [26] = Rieske KO mouse fibroblast survival, CellTiter-Glo 72 h
# Chain of ATP-dependent translocase ABCB1 (Homo sapiens) (P08183 whole entry, looked up): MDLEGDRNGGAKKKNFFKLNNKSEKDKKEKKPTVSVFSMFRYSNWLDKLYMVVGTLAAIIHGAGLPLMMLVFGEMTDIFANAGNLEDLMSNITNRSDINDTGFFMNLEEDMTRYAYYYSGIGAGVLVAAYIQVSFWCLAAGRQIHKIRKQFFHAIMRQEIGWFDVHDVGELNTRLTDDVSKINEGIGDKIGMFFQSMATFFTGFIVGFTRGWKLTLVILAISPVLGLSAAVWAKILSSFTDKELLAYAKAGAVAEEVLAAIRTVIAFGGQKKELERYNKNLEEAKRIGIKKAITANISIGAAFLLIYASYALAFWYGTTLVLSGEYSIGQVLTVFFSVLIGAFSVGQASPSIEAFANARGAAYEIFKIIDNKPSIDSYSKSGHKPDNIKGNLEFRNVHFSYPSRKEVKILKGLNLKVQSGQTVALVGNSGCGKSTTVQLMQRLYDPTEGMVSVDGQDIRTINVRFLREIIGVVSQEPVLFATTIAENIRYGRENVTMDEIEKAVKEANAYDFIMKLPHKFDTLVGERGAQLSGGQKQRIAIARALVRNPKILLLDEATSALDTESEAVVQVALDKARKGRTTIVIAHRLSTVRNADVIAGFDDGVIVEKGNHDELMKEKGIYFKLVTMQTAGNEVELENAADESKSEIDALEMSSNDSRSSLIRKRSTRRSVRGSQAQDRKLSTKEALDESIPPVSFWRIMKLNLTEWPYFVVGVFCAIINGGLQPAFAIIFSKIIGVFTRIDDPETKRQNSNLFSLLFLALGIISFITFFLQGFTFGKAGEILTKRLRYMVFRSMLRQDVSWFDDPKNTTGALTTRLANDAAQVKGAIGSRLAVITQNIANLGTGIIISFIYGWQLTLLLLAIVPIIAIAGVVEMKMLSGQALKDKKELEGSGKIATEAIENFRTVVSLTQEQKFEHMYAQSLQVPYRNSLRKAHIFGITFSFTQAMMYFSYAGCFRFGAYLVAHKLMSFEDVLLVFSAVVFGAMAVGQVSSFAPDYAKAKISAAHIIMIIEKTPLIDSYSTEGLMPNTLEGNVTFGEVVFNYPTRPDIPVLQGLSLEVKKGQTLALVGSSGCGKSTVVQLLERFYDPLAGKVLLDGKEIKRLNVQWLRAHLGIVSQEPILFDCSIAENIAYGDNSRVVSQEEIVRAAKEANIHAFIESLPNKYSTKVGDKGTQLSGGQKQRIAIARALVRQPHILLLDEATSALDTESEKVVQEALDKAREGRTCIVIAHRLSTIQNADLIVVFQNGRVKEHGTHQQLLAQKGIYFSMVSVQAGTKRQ
# Chain of Mitogen-activated protein kinase 7 (Homo sapiens) (Q13164 whole entry, looked up, the tested form may be a part): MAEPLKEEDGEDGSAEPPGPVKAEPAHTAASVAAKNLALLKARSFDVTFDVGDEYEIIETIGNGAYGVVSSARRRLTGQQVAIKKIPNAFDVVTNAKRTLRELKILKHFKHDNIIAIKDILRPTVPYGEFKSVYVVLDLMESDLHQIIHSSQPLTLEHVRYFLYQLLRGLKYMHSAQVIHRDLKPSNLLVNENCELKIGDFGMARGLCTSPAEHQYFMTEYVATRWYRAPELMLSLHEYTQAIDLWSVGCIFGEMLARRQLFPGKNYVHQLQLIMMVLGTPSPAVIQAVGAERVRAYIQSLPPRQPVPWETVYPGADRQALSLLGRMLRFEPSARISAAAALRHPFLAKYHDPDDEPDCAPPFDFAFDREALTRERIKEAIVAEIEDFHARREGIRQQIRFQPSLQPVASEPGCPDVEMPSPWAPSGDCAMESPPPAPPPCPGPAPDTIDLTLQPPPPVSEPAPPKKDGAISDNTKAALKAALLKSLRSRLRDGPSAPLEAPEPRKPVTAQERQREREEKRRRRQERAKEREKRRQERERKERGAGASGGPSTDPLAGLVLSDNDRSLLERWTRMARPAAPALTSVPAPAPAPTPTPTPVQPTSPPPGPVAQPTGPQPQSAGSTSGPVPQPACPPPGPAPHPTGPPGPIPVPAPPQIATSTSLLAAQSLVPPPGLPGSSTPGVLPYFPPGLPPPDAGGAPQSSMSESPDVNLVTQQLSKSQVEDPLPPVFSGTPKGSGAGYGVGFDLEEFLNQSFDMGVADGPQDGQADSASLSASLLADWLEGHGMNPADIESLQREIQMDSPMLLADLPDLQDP
compound,measurement,setting,value
COC(C(=O)N1Cc2[nH]nc(NC(=O)c3ccc(N4CCN(C)CC4)cc3)c2C1)c1ccccc1 (stereo not drawn),liver cell % of control,[1],82.1% and 96.2% and 98.6%
same,parasite % of control,[1],40.2% (inactive) and 56.3% (inactive) and 75.4% (inactive)
same,fold change,[2]; [21],1.01 (inactive)
same,fold change,[2]; [22],0.994
same,cell count,[2]; [23],1850
same,cell count,[2]; [24],1820
same,z-score,[3]; [25],1.1 (inactive)
same,z-score,[3]; [26],-2.53
CN(C)CCC(CSc1ccccc1)Nc1ccc(S(=O)(=O)NC(=O)c2ccc(N3CCN(Cc4ccccc4-c4ccc(Cl)cc4)CC3)cc2)cc1[N+](=O)[O-] (stereo not drawn),liver cell % of control,[1],65.5% and 90.4% and 88.4%
same,parasite % of control,[1],27.6% (inactive) and 29.4% (inactive) and 37% (inactive)
same,fold change,[2]; [21],0.995 (inactive)
same,fold change,[2]; [22],0.778
same,cell count,[2]; [23],5830
same,cell count,[2]; [24],5860
same,z-score,[3]; [25],-0.297 (inactive)
same,z-score,[3]; [26],-2.14
CCc1c(C(=O)NCCc2ccc(N3CCCCC3)cc2)[nH]c2ccc(Cl)cc12,inhibition,[4],0% (inactive)
same,fluorescence ratio (interference),[5],1 (inactive)
same,fold change,[2]; [21],0.939 (inactive)
same,fold change,[2]; [22],0.558
same,cell count,[2]; [23],7490
same,cell count,[2]; [24],7980
same,z-score,[3]; [25],0.376 (inactive)
same,z-score,[3]; [26],-0.206
Cc1ccccc1-n1c(Cn2nc(-c3cccc(O)c3)c3c(N)ncnc32)nc2cccc(C)c2c1=O,liver cell % of control,[1],93.6% and 86.4% and 105%
same,parasite % of control,[1],34.6% (inactive) and 44.4% (inactive) and 71.3% (inactive)
same,fold change,[2]; [21],0.979 (inactive)
same,fold change,[2]; [22],0.801
same,cell count,[2]; [23],7710
same,cell count,[2]; [24],7880
same,z-score,[3]; [25],-0.245 (inactive)
same,z-score,[3]; [26],-0.436
CN(C)CC=CC(=O)Nc1cc2c(Nc3ccc(F)c(Cl)c3)ncnc2cc1OC1CCOC1 (stereo not drawn),liver cell % of control,[1],39.8% and 42.2% and 47.1%
same,parasite % of control,[1],0.262% (inactive) and 0.42% (inactive) and 32.1% (inactive)
same,fold change,[2]; [21],0.839 (inactive)
same,fold change,[2]; [22],1.69
same,cell count,[2]; [23],2280
same,cell count,[2]; [24],2710
same,z-score,[3]; [25],5.09 (active)
same,z-score,[3]; [26],0.143
CN=C(N)NCCCC(N)C(=O)O (stereo not drawn),inhibition,[6],9.27%
same,score,[7],2.21
same,rescue above control,[8],-4.19
same,cytochrome c release ratio,[9],0.94
same,inhibition of aggregation,[10],-4.76%
same,glutamate uptake change,[11],3.17%
same,inclusion score,[12],2
same,aggregation suppression score,[13],1.06
same,fold change,[2]; [21],0.944 (inactive)
same,fold change,[2]; [22],1.42
same,cell count,[2]; [23],9430
same,cell count,[2]; [24],9990
same,z-score,[14],1.06 (inactive)
CC[C@]12CCCN3CCc4c(n(c5ccccc45)[C@](O)(C(=O)OC)C1)[C@@H]32,fluorescence slope change,[15],15.4% (inactive)
same,inhibition,[6],18.7%
same,score,[7],1.6
same,rescue above control,[8],4.14
same,cytochrome c release ratio,[9],1.05
same,inhibition of aggregation,[10],27%
same,glutamate uptake change,[11],-2.93%
same,inclusion score,[12],2.5
same,aggregation suppression score,[13],1.32
same,parasite load remaining,[16],112% (inactive) and 81.9% (inactive) and 58.4% (inactive)
same,viability,[16],102% and 72.1% and 74.9%
same,fold change,[2]; [21],0.786 (inactive)
same,fold change,[2]; [22],1.26
same,cell count,[2]; [23],7940
same,cell count,[2]; [24],10100
C[C@]1(OC(=O)/C=C/c2ccccc2)C[C@@H](O)[C@]2(O)C=CO[C@@H](O[C@@H]3O[C@H](CO)[C@@H](O)[C@H](O)[C@H]3O)[C@@H]21,parasite load remaining,[16],121% (inactive)
same,viability,[16],74.8%
same,fold change,[2]; [21],0.943 (inactive)
same,fold change,[2]; [22],0.61
same,cell count,[2]; [23],9240
same,cell count,[2]; [24],9800
same,luciferase signal,[17],28 AU (inactive)
CC(Cc1ccc(O)c(O)c1)C(C)Cc1ccc(O)c(O)c1 (stereo not drawn),inhibition,[6],-3.14%
same,score,[7],0.83
same,rescue above control,[8],-2.86
same,cytochrome c release ratio,[9],3.11
same,inhibition of aggregation,[10],-17%
same,normalised LDH release,[18],0.415
same,glutamate uptake change,[11],67.2%
same,aggregation suppression score,[13],0.665
same,fold change,[2]; [21],1.04 (inactive)
same,fold change,[2]; [22],1.01
same,cell count,[2]; [23],5990
same,cell count,[2]; [24],5750
O[N+]1=CC=CCC1=S.On1ccccc1=S.[Zn],score,[7],0.07
same,SMN1 luciferase ratio,[19],0.04
same,SMN2/SMN1 luciferase ratio,[19],1.77 (active)
same,SMN2 luciferase ratio,[19],0.08
same,rescue above control,[8],16
same,cytochrome c release ratio,[9],1.27
same,inhibition of aggregation,[10],0%
same,glutamate uptake change,[11],-74.2%
same,aggregation suppression score,[13],-0.0147
same,parasite load remaining,[16],-0.27% (inactive) and -0.08% (inactive)
same,viability,[16],2.62% and 0%
same,fold change,[2]; [21],0.416 (active)
same,fold change,[2]; [22],2.93
same,cell count,[2]; [23],79
same,cell count,[2]; [24],190
Cc1ccc([N+](=O)[O-])cc1S(=O)(=O)N(C)N=Cc1cnc2ccc(Br)cn12,liver cell % of control,[1],52.2% and 52.1% and 55.5%
same,parasite % of control,[1],4.51% (inactive) and 2.82% (inactive) and 2.1% (active)
same,fold change,[2]; [21],0.935 (inactive)
same,fold change,[2]; [22],0.896
same,cell count,[2]; [23],837
same,cell count,[2]; [24],896
same,z-score,[3]; [25],-0.394 (inactive)
same,z-score,[3]; [26],-2.82
CC1(C)S[C@@H]2[C@H](NC(=O)[C@H](NC(=O)N3CCNC3=O)c3ccccc3)C(=O)N2C1C(=O)O (stereo partly drawn),inhibition,[6],10.9%
same,score,[7],1.31
same,rescue above control,[8],-2.48
same,cytochrome c release ratio,[9],1.14
same,inhibition of aggregation,[10],54.5%
same,glutamate uptake change,[11],7.74%
same,inclusion score,[12],2
same,aggregation suppression score,[13],1.29
same,survival,[20],4.75 (inactive)
same,parasite load remaining,[16],188% (inactive) and 42.9% (inactive)
same,viability,[16],87.9% and 114%
same,fold change,[2]; [21],0.882 (inactive)
same,fold change,[2]; [22],3.93
same,cell count,[2]; [23],12000
same,cell count,[2]; [24],13600
C=C1c2c(Cl)ccc(O)c2C(O)=C2C(=O)[C@]3(O)C(O)=C(C(N)=O)C(=O)[C@@H](N(C)C)[C@@H]3[C@@H](O)C12 (stereo partly drawn),parasite load remaining,[16],61.4% (inactive)
same,viability,[16],104%
same,fold change,[2]; [21],0.684 (active)
same,fold change,[2]; [22],2.93
same,cell count,[2]; [23],5870
same,cell count,[2]; [24],8580
same,z-score,[3]; [25],-2.33 (inactive)
same,z-score,[3]; [26],-2.53
